Inconclusive results are not listed. Calls of active or inactive are those of the source. How the source made its calls: active means hit-call score of the fitted dose curve at least 0.9, where 1 is the maximum; inconclusive means response in the unintended direction; inactive means score below 0.9.

Sequence of Glyceraldehyde-3-phosphate dehydrogenase (Homo sapiens) (P04406 whole entry, looked up): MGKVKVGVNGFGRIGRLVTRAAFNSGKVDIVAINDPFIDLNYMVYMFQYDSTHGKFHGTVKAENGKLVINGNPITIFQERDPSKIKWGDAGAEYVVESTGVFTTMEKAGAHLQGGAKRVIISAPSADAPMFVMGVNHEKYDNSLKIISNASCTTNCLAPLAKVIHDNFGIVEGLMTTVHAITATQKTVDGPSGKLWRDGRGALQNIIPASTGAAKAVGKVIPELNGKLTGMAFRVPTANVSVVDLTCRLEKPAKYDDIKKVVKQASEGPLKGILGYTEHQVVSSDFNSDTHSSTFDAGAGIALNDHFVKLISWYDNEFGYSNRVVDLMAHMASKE

Read-out in this assay: Glyceraldehyde-3-phosphate dehydrogenase (Homo sapiens) (UniProt P04406)
Description: CLD_GAPDH_48hr: CellzDirect (CLD) Gene Expression Assay for Baseline Control (Glyceraldehyde 3-phosphate dehydrogenase) at 48 hours (AID 2283706).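 Further: active means higher GAPDH mRNA than DMSO vehicle.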 As for the experimental part:
CLD_48hr is a cell-based, multiplexed-readout assay that uses hepatocyte, a human liver primary cell, with measurements taken at 48 hours after chemical dosing in a 96-well plate.CLD_GAPDH_48hr is one of 16 assay component(s) measured or calculated from the CLD_48hr assay. It is designed to make measurements of mRNA induction, a form of inducible reporter, as detected with chemiluminescence signals by Quantitative Nuclease Protection Assay (qNPA) technology.Data from the assay component CLD_GAPDH_48hr was analyzed at the endpoint, CLD_GAPDH_48hr, in the positive analysis fitting direction relative to DMSO as the negative control and baseline of activity. Using a type of inducible reporter, gain-of-signal activity can be used to understand changes in the reporter gene as they relate to the gene GAPDH. Furthermore, this assay endpoint can be referred to as a secondary readout, because this assay has produced multiple assay endpoints where this one serves a background control function. To generalize the intended target to other relatable targets, this assay endpoint is annotated to the background measurement intended target family, where subfamily is baseline control.
Human hepatocyte cultures were treated daily for two consecutive days with fresh dosing solutions containing appropriate concentrations of the 320 ToxCast chemicals (chemical identities were blinded to CellzDirect and other ToxCast collaborators), vehicle control (0.2% DMSO), and positive control inducers as summarized in Table 1. Due to the large number of treatment groups and chemicals examined, the ToxCast chemicals were divided into two groups (spanning two independent cultures of hepatocytes from separate donor preparations (Hu778: ToxCast plates 1 and 2; Hu776: ToxCast plates 3 and 4). Each preparation of human hepatocyte cultures was treated with respective vehicle control, medium only control, set of six positive controls/reference chemicals for the five hepatic receptor pathways, and a subset of eight of the ToxCast chemicals (indoxacarb, pyrithiobac-sodium, norflurazon, cyhalofop-butyl, methomyl, thiram, acetochlor, and propiconazole). These replicate data, coupled with internal replicates designed within the blinded ToxCast chemical library, provided additional data to evaluate interindividual differences between hepatocyte preparations and their potential impact on chemical profiles.Cell morphology and integrity were evaluated using phase-contrast microscopy as an indicator of hepatocyte cell health (Tyson & Green, 1987). Cultures for each treatment group (i.e., media, vehicle [0.2% DMSO], positive control inducers [multiple concentrations], and the ToxCast chemicals [multiple concentrations]) were observed and cell morphology was assessed relative to vehicle control cultures at each harvest time point (0, 6, 24, or 48 h). […] Images were evaluated at the conclusion of the study to assess changes in cell integrity and account for the effects of chemical exposure on uncharacteristic changes in concentration-dependent gene expression profiles. The results from these determinations of apparent cytotoxicity were annotated (yes/no) alongside the corresponding qNPA data for reference.At the conclusion of each treatment period, hepatocyte cultures (96-well) were washed with 1 volume of HBSS, lysed by addition of 25 ul ArrayPlate lysis buffer (HTG, Tucson, AZ), and 70 ul/well of Denaturation Oil, denatured by incubation at 95C for 10 min, and frozen at approximately -70C until analysis by nuclease protection assay (qNPA) (Roberts et al., 2007). For qNPA analysis, cell lysates were thawed at 50C for approximately 30 min, qNPA probes were added, and samples were incubated at 95C for 10 min to begin the detection process by denaturing the target RNA, dissociating the duplexes and secondary structure hybridization. At the conclusion of the hybridization period, S1 nuclease reagent was added to each sample to digest all nonprotected nucleotides at 50C for 60-90 min. […]
In the case of `CCCC(=NOCC)C1=C(O)CC(CC(C)SCC)CC1=O` (stereo unspecified), the compound was classed as inactive.
The value for `CCOP(=O)(OCC)Oc1nc(Cl)c(Cl)cc1Cl` was “inactive”; that for `Cc1cnc(C2=NC(C)(C(C)C)C(=O)N2)c(C(=O)O)c1` (stereo unspecified) was “inactive”.
Take `C=CCOC(=O)C(C)(C)OC(=O)c1cc(-n2c(=O)cc(C(F)(F)F)n(C)c2=O)ccc1Cl`: the outcome was inactive.
The entry for `Clc1cccc(C(Cl)(Cl)Cl)n1` is “inactive”.
The entry for `CC(C)=CC1C(C(=O)OCc2coc(Cc3ccccc3)c2)C1(C)C` (stereo unspecified) is “inactive”; for `COP(=O)(OC)O/C(C)=C/C(=O)N(C)C` it is “inactive”; for `CCCN(CC)CC1COC2(CCC(C(C)(C)C)CC2)O1` (stereo unspecified) it is “inactive”.
Turning to `CC(C)C1(C)N=C(c2ncccc2C(=O)O)NC1=O` (stereo unspecified), the compound was called inactive.
The entry for `CC(C)N1C(=O)c2ccccc2NS1(=O)=O` is “inactive”.
The entry for `CCOc1nc(C(Cl)(Cl)Cl)ns1` is “inactive”.
As to `COCc1cnc(C2=NC(C)(C(C)C)C(=O)N2)c(C(=O)O)c1` (stereo unspecified), the compound was called inactive.
On to `Clc1nc(Cl)nc(Nc2ccccc2Cl)n1`, for which the compound was classed as inactive.
The entry for `CNC(=O)N(C)c1nnc(C(C)(C)C)s1` is “inactive”; for `COc1cc(Cl)c(OC)cc1Cl` it is “inactive”; for `CC1(C)CON(Cc2ccccc2Cl)C1=O` it is “inactive”.
The value for `CN=C=S` was “inactive”; that for `O=C(O)c1c(Cl)ccc2cc(Cl)cnc12` was “inactive”.
The value for `COCC(C)N(C(=O)CCl)c1c(C)csc1C` (stereo unspecified) was “inactive”; that for `Cc1nc(N(C)C)nc(OC(=O)N(C)C)c1C` was “inactive”; that for `Cc1ccc(N=CN(C)C=Nc2ccc(C)cc2C)c(C)c1` was “inactive”.
Regarding `CS(=O)(=O)c1cc(C(F)(F)F)ccc1C(=O)c1cnoc1C1CC1`, the compound was classed as inactive.
Consider `CS(=O)(=O)c1ccc(C(=O)C2C(=O)CCCC2=O)c([N+](=O)[O-])c1`, for which the compound was classed as inactive.
As for `COC(=O)NS(=O)(=O)c1ccc(N)cc1`, the compound was classed as inactive.
The value for `C=C(C)CN(CC)c1c([N+](=O)[O-])cc(C(F)(F)F)cc1[N+](=O)[O-]` was “inactive”; that for `Nc1cnn(-c2ccccc2)c(=O)c1Cl` was “inactive”.

Values taken from PubChem BioAssay (EPA / NIEHS).
